About 83,000 compounds went through this panel and 20% of them were active in at least one assay; those are over-represented in the sample as a whole.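 Testing used 96-well plates and a 48-hour single-concentration exposure. Example: -40 means 40% of the starting cells died.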 Unmarked numbers belong to inactive results. Calls of active or inactive are those of the source. The calls were made as follows: active = growth percent below 10; inactive = the rest.
tested on: OVCAR-3 ovarian; test: NCI-60 one-dose screen, 48 h (100 = growth as untreated, 0 = no growth, -100 = all killed); details: 10 µM unless noted

Structure (SMILES)	growth
CCOC(=O)CCC(NC(=O)C(Cc1ccc(N(CCCl)CCCl)cc1)NC=O)C(=O)OCC (configuration not stated)	-17.4% (active)
COC(=O)[C@@H](C)C[C@H](Cc1ccccc1)NC(=O)c1nc([C@@H](C[C@H](C(C)C)N(C)C(=O)[C@@H](NC(=O)[C@H]2CCCCN2C)C(C)C)OC(C)=O)sc1C(C)C	-22.9% (active)
CCCC(C)C1(CC)C(=O)NC(=O)N(C)C1=O (configuration not stated)	108%
C=CCCCCCCCCC(=O)[O-].C=CCCCCCCCCC(=O)[O-].[Zn+2]	118%
COc1ccc(C(O)(C(=O)O)c2ccc(OC)cc2)cc1	106%
Nc1c(F)cc(-c2nc3cc(F)ccc3[se]2)cc1F	71.3%
CC(=O)O[C@@H]1CC[C@]2(C)[C@H]3CC[C@]4(C)C(=O)CC[C@H]4[C@@H]3C[C@@H]3SC(N)=N[C@@]32C1	36.2%
N#CC1(C#N)C(c2ccc(N(CCCl)CCCl)cc2)OC23CCCCC2C1(C#N)C(=N)O3 (configuration not stated)	98.5%
CCCCNC(c1ccc(Cl)cc1)C(O)c1ccc(Cl)cc1 (configuration not stated)	55.6%
CCOC(=O)[C@@H](C)C[C@H](Cc1ccccc1)NC(=O)c1csc([C@@H](C[C@H](C(C)C)N(C)C(=O)[C@H](CC)NC(=O)[C@H]2CCCCN2C)OC(C)=O)n1	-6.1% (active)
C[Se]C(=O)c1ccccc1OC(C)=O	55.3%
ClC1=C(Cl)C(Cl)(C2(Cl)C(Cl)=C(Cl)C(Cl)=C2Cl)C(Cl)=C1Cl	-77.4% (active)
CN[C@@]1(c2ccccc2Cl)CCCC[C@@H]1NCC1CCCO1 (some centres not stated)	116%
COc1cc2c(cc1OCc1ccccc1)C(CC(C)C)=[N+](C)CC2	65.7%
CC(=O)O[C@H]1CC[C@H]2[C@@H]3CC=C4c5nc(-c6ccccc6)sc5CC[C@]4(C)[C@H]3CC[C@]12C	92.9%
N#CC1(c2ccccc2)CCN(Cc2ccccc2)CC1	101%
COc1ccc(/C=C\c2cc(OC)c(OC)c(OC)c2)cc1OCC(=O)Nc1nc2ccc(OC(F)(F)F)cc2s1	-30.7% (active)
CC(C)(C)C(=O)OCOP(=O)(NCc1ccccc1)C1CCCN(O)C1=O (configuration not stated)	-6.7% (active)
CC(=O)Nc1ccc(NC(=O)c2ccc([As](O)O)cc2)cc1	114%

Structure (SMILES)	growth
O[C@H](CN1CC1)[C@@H](O)CN1CC1	101%
Cc1cc(C)c(CBr)c(C)c1	113%
CCOP1(=O)CC(C)=C(Cl)C(P(=O)(OCC)OCC)C1 (configuration not stated)	94.5%
CC12CCC3C(CCC4=CC(=O)CCC43CF)C1CCC2=O (configuration not stated)	119%
C=C1[C@@H](C)[C@H]2[C@H](Cc3ccccc3)NC(=O)[C@]23[C@@H](O)/C=C/[C@@](C)(O)C(=O)[C@@H](C)C/C=C/[C@H]3[C@@H]1O	46.2%
NC(=O)C(Br)c1ccccc1 (configuration not stated)	91.9%
CCC(=O)Nc1ccc(Cl)c(Cl)c1	107%
CC[C@H](C)[C@@H]1OC(=O)C(C)(C)[C@H](O)[C@H](Cc2ccccc2)OC(=O)[C@H](C(C)C)OC(=O)[C@@H](NC(=O)c2cccc(NC=O)c2O)[C@@H](C)OC1=O	48.2%
NC(=S)c1cn(C2OC(CO)C(O)C2O)c2ncnc(N)c12 (configuration not stated)	-26.2% (active)
Nc1ncnc2n[nH]nc12	75.1%
COc1cc(/C=C/[N+](=O)[O-])cc(OC)c1	-30.3% (active)
Clc1cccc(NCOOC2(OOCNc3cccc(Cl)c3)CCCCCC2)c1	97.1%
Brc1ccc2c(c1)c(-c1nc(-c3c[nH]c4ncccc34)cs1)cn2CCN1CCOCC1	72.9%
O=C1C(Cl)=C(N2CCOCC2)C(=O)c2ccccc21	-58.3% (active)
CC1=C(CCCNS(C)(=O)=O)C2=C(C)C3(CC3)[C@@](C)(O)C(=O)C2=C1	-12.7% (active)
CCN(CCO)C(Cc1ccccc1)c1ccccc1 (configuration not stated)	109%
CCCCC1(CCC)C(=O)NC(=S)NC1=O	93.3%
CC[C@H](C)[C@H](NC(=O)[C@H]1CCCCN1C)C(=O)N(C)[C@H](CC(=O)c1nc(C(=O)N[C@@H](Cc2ccccc2)C[C@H](C)C(=O)O)cs1)C(C)C	55.8%

tested on: HS 578T breast; test: as above; details: 10 µM unless noted

Structure (SMILES)	growth
CCOC(=O)CCC(NC(=O)C(Cc1ccc(N(CCCl)CCCl)cc1)NC=O)C(=O)OCC (configuration not stated)	51.8%
COC(=O)[C@@H](C)C[C@H](Cc1ccccc1)NC(=O)c1nc([C@@H](C[C@H](C(C)C)N(C)C(=O)[C@@H](NC(=O)[C@H]2CCCCN2C)C(C)C)OC(C)=O)sc1C(C)C	4.24% (active)
CCCC(C)C1(CC)C(=O)NC(=O)N(C)C1=O (configuration not stated)	99.4%
C=CCCCCCCCCC(=O)[O-].C=CCCCCCCCCC(=O)[O-].[Zn+2]	105%
COc1ccc(C(O)(C(=O)O)c2ccc(OC)cc2)cc1	94.6%
Nc1c(F)cc(-c2nc3cc(F)ccc3[se]2)cc1F	94.7%
CC(=O)O[C@@H]1CC[C@]2(C)[C@H]3CC[C@]4(C)C(=O)CC[C@H]4[C@@H]3C[C@@H]3SC(N)=N[C@@]32C1	54.5%
N#CC1(C#N)C(c2ccc(N(CCCl)CCCl)cc2)OC23CCCCC2C1(C#N)C(=N)O3 (configuration not stated)	101%
CCCCNC(c1ccc(Cl)cc1)C(O)c1ccc(Cl)cc1 (configuration not stated)	64.2%
CCOC(=O)[C@@H](C)C[C@H](Cc1ccccc1)NC(=O)c1csc([C@@H](C[C@H](C(C)C)N(C)C(=O)[C@H](CC)NC(=O)[C@H]2CCCCN2C)OC(C)=O)n1	9.11% (active)
C[Se]C(=O)c1ccccc1OC(C)=O	35.3%
ClC1=C(Cl)C(Cl)(C2(Cl)C(Cl)=C(Cl)C(Cl)=C2Cl)C(Cl)=C1Cl	53.3%
CN[C@@]1(c2ccccc2Cl)CCCC[C@@H]1NCC1CCCO1 (some centres not stated)	96.3%
COc1cc2c(cc1OCc1ccccc1)C(CC(C)C)=[N+](C)CC2	83.1%
CC(=O)O[C@H]1CC[C@H]2[C@@H]3CC=C4c5nc(-c6ccccc6)sc5CC[C@]4(C)[C@H]3CC[C@]12C	64.2%
N#CC1(c2ccccc2)CCN(Cc2ccccc2)CC1	96.3%
COc1ccc(/C=C\c2cc(OC)c(OC)c(OC)c2)cc1OCC(=O)Nc1nc2ccc(OC(F)(F)F)cc2s1	12.5%
CC(C)(C)C(=O)OCOP(=O)(NCc1ccccc1)C1CCCN(O)C1=O (configuration not stated)	14.7%

Structure (SMILES)	growth
CC(=O)Nc1ccc(NC(=O)c2ccc([As](O)O)cc2)cc1	117%
O[C@H](CN1CC1)[C@@H](O)CN1CC1	97.1%
CCOP1(=O)CC(C)=C(Cl)C(P(=O)(OCC)OCC)C1 (configuration not stated)	103%
CC12CCC3C(CCC4=CC(=O)CCC43CF)C1CCC2=O (configuration not stated)	128%
C=C1[C@@H](C)[C@H]2[C@H](Cc3ccccc3)NC(=O)[C@]23[C@@H](O)/C=C/[C@@](C)(O)C(=O)[C@@H](C)C/C=C/[C@H]3[C@@H]1O	-11.7% (active)
NC(=O)C(Br)c1ccccc1 (configuration not stated)	103%
CCC(=O)Nc1ccc(Cl)c(Cl)c1	110%
CC[C@H](C)[C@@H]1OC(=O)C(C)(C)[C@H](O)[C@H](Cc2ccccc2)OC(=O)[C@H](C(C)C)OC(=O)[C@@H](NC(=O)c2cccc(NC=O)c2O)[C@@H](C)OC1=O	73.4%
NC(=S)c1cn(C2OC(CO)C(O)C2O)c2ncnc(N)c12 (configuration not stated)	-25.4% (active)
Nc1ncnc2n[nH]nc12	94.7%
COc1cc(/C=C/[N+](=O)[O-])cc(OC)c1	40.9%
Brc1ccc2c(c1)c(-c1nc(-c3c[nH]c4ncccc34)cs1)cn2CCN1CCOCC1	66.8%
O=C1C(Cl)=C(N2CCOCC2)C(=O)c2ccccc21	116%
CC1=C(CCCNS(C)(=O)=O)C2=C(C)C3(CC3)[C@@](C)(O)C(=O)C2=C1	57.9%
CCN(CCO)C(Cc1ccccc1)c1ccccc1 (configuration not stated)	105%
CCCCC1(CCC)C(=O)NC(=S)NC1=O	111%
CC[C@H](C)[C@H](NC(=O)[C@H]1CCCCN1C)C(=O)N(C)[C@H](CC(=O)c1nc(C(=O)N[C@@H](Cc2ccccc2)C[C@H](C)C(=O)O)cs1)C(C)C	72.2%
